Assay [1] addresses Myc proto-oncogene protein (Homo sapiens) (UniProt P01106). As to the kind of experiment: ATG_Myc_CIS: Attagene CIS-FACTORIAL HepG2 Assay for human Myelocytomatosis (Myc) Proto-Oncogene Transcription Factor (AID 2282990). The following applies: HepG2, Attagene cis-reporter transcription factor activity; actives raise or lower the signal. The method, boiled down: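 Fluorescence intensity of reporter-specific cDNA fragments, separated by capillary electrophoresis, gives the signal. Transfected HepG2 cells carrying cis-promoter reporter constructs are incubated with compound for 24 h; DMSO serves as baseline.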

Assay [2] is described as follows: ATG_NRF2_ARE_CIS: Attagene CIS-FACTORIAL HepG2 Assay for human Nuclear Factor Erythroid 2 Related Factor 2 (NFR2) response to Antioxidant Response Elements (ARE) (AID 2282992).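 On AC50: reporter mRNA level measured by RT-PCR and capillary electrophoresis fluorescence.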 The following applies: HepG2 Attagene ARE/NRF2 reporter, transcription factor activity; actives raise or lower the signal. An outline of the steps:
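Transient MRTU transfection of HepG2; 24 h compound exposure; TriZol RNA, RT with oligo(dT), PCR, 6-FAM primer extension, HpaI cut, CE. Bidirectional fit vs DMSO.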

Assay [3] deals with Cellular tumor antigen p53 (Homo sapiens) (UniProt P04637). As to the kind of experiment: ATG_p53_CIS: Attagene CIS-FACTORIAL HepG2 Assay for human p53 Transcription Factor (AID 2282994). The conditions noted are these: HepG2 p53 cis-element reporter, Attagene mRNA; actives raise or lower the signal. The method, boiled down:
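HepG2, transient MRTU transfection (cis promoter elements, endogenous TFs); 24 h dosing; RNA isolation, RT-PCR, 6-FAM primer extension, HpaI digest, CE fluorescence; bidirectional fit vs DMSO.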

The target of assay [4] is human Peroxisome Proliferator-activated Receptor delta (PPARd), PPARD (gene 5467) (UniProt Q03181). As to the kind of experiment: ATG_PPARd_TRANS: Attagene TRANS-FACTORIAL HepG2 Assay for human Peroxisome Proliferator-activated Receptor delta (PPARd) (AID 2283002; active means hit-call score of the fitted dose curve at least 0.9, where 1 is the maximum). An outline of the steps:
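Fluorescence from capillary electrophoresis of labelled RT-PCR reporter fragments gives the signal; DMSO sets baseline. Cells: HepG2 transiently carrying GAL4-UAS reporter units plus chimeric nuclear receptor-Gal4 proteins, exposed to chemicals for 24 h.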

Assay [5] concerns the target human Retinoic Acid Receptor beta (RARb), RARB (gene 5915) (UniProt P10826). As to the kind of experiment: ATG_RARb_TRANS: Attagene TRANS-FACTORIAL HepG2 Assay for human Retinoic Acid Receptor beta (AID 2283004; active means hit-call score of the fitted dose curve at least 0.9, where 1 is the maximum). The method, boiled down: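 HepG2 cells transiently transfected with multiplexed GAL4-UAS reporter units expressing chimeric NR–Gal4 fusions; 24 h compound exposure. Reporter mRNA quantified by RT-PCR, 6-FAM labelling, HpaI digestion and capillary electrophoresis; gain-of-signal fitted against DMSO baseline.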

The target of assay [6] is Nuclear receptor subfamily 1 group I member 2 (Homo sapiens) (UniProt O75469). As to the kind of experiment: ATG_PXR_TRANS: Attagene TRANS-FACTORIAL HepG2 Assay for human Pregnane X Receptor (PXR) (AID 2283008; active means hit-call score of the fitted dose curve at least 0.9, where 1 is the maximum). An outline of the steps: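 Read-out is fluorescence of labelled reporter cDNA fragments separated by capillary electrophoresis after RT-PCR and HpaI digestion. Source: HepG2 cells carrying PXR-GAL4/UAS reporter constructs, treated 24 h; activity fitted upward relative to DMSO.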

In assay [7] the target is human RAR-related Orphan Receptor beta (RORb), RORB (gene 6096) (UniProt Q92753). The experiment in a line: ATG_RORb_TRANS: Attagene TRANS-FACTORIAL HepG2 Assay for human RAR-related Orphan Receptor beta (RORb) (AID 2283010; active means hit-call score of the fitted dose curve at least 0.9, where 1 is the maximum). The method, boiled down:
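HepG2 cells transiently transfected with GAL4-UAS reporter units expressing chimeric NR-Gal4 protein; reporter mRNA measured 24 h after dosing by RT-PCR, 6-FAM labelling and capillary electrophoresis. Gain-of-signal fitted relative to DMSO baseline.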

The target of assay [8] is human RAR-related Orphan Receptor gamma (RORg), RORC (gene 6097) (UniProt P51449). The experiment in a line: ATG_RORg_TRANS: Attagene TRANS-FACTORIAL HepG2 Assay for human RAR-related Orphan Receptor gamma (RORg) (AID 2283011; active means hit-call score of the fitted dose curve at least 0.9, where 1 is the maximum). The method, boiled down:
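Readout: reporter transcript induction (RT-PCR, fluorescent primer extension, capillary electrophoresis) after 24 h compound exposure of transiently transfected HepG2 cells carrying a RORg-Gal4 chimera and GAL4-UAS reporters; DMSO served as baseline, with increasing signal fitted.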

A short description of assay [9]: ATG_NF_kB_CIS: Attagene CIS-FACTORIAL HepG2 Assay for human Nuclear Factor Kappa B (NF-kB) (AID 2282991). The conditions noted are these: HepG2 Attagene cis-factorial NF-kB reporter mRNA; actives raise or lower the signal. The method, boiled down: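 After 24 h compound incubation, transfected HepG2 cells yield total RNA; reporter cDNA is PCR-amplified, end-labelled with 6-FAM, HpaI-digested and analysed on a genetic analyser. Endogenous factor activity, DMSO-referenced bidirectional fit.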

The nature of assay [10]: ATG_Oct_MLP_CIS: Attagene CIS-FACTORIAL HepG2 Assay for human Octamer-Binding Transcription Factor (Oct) (AID 2282993). The following applies: HepG2 Attagene cis-factorial Oct reporter, mRNA; actives raise or lower the signal. The method, boiled down:
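Multiplexed cis-reporter assay in human liver HepG2 cells, 24 h incubation. Reporter RNA amplified and labelled, then resolved by capillary electrophoresis; DMSO serves as negative control and baseline.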

Assay [11] concerns the target Peroxisome proliferator-activated receptor gamma (Homo sapiens) (UniProt P37231). As to the kind of experiment: ATG_PPARg_TRANS: Attagene TRANS-FACTORIAL HepG2 Assay for human Peroxisome Proliferator-activated Receptor-gamma (PPARg) (AID 2283007; active means hit-call score of the fitted dose curve at least 0.9, where 1 is the maximum). The method, boiled down:
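Liver-derived HepG2 cells expressing an exogenous NR-Gal4 chimera alongside GAL4-UAS reporter genes; 24 h exposure. Fluorescence of reporter RT-PCR products, separated by capillary electrophoresis, gives mRNA induction relative to DMSO.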

The target of assay [12] is human Retinoic Acid Receptor gamma (RARg), RARG (gene 5916) (UniProt P13631). The experiment in a line: ATG_RARg_TRANS: Attagene TRANS-FACTORIAL HepG2 Assay for human Retinoic Acid Receptor gamma (RARg) (AID 2283009; active means hit-call score of the fitted dose curve at least 0.9, where 1 is the maximum). An outline of the steps:
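HepG2 transiently transfected with GAL4-UAS reporter units and chimeric NR-Gal4 constructs; 24 h compound exposure. Reporter mRNA quantified by RT-PCR, FAM labeling, HpaI digestion and capillary electrophoresis; gain-of-signal versus DMSO.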

Assay [13] concerns the target human Peroxisome Proliferator-activated Receptor alpha (PPARa), PPARA (gene 5465) (UniProt Q07869). The experiment in a line: ATG_PPARa_TRANS: Attagene TRANS-FACTORIAL HepG2 Assay for human Peroxisome Proliferator-activated Receptor alpha (PPARa) (AID 2283001; active means hit-call score of the fitted dose curve at least 0.9, where 1 is the maximum;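 on AC50: potency for gain of reporter signal over DMSO so agonist or activator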). The method, boiled down: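 HepG2 cells transiently transfected with multiplexed GAL4-UAS reporters driven by exogenous chimeric NR-Gal4 proteins; reporter mRNA measured after 24 h dosing. Read-out by RT-PCR, 6-FAM labelling, HpaI digestion and capillary electrophoresis; gain of signal versus DMSO.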

A short description of assay [14]: BSK_3C_uPAR: BioMAP Diversity Plus: 3C Assay for Urokinase-type plasminogen activator receptor (uPAR) Biomarker Activity (AID 2282998). The following applies: BioMAP 3C HUVEC, uPAR biomarker ELISA; actives raise or lower the signal. The method, boiled down:
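Dose primary human umbilical vein endothelial cells, incubate 24 h, measure cell-surface uPAR by ELISA, then fit the signal in both directions against the DMSO negative control.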
(In general: ELISA stands for enzyme-linked immunosorbent assay.)

A short description of assay [15]: BSK_3C_VCAM1: BioMAP Diversity Plus: 3C Assay for Vascular cell adhesion molecule 1 (VCAM1) Biomarker Activity (AID 2282999). The conditions noted are these: BioMAP 3C HUVEC, VCAM1 ELISA, cytokine-stimulated; actives raise or lower the signal. The method, boiled down:
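Human umbilical vein endothelial cells (3C system), biomarker read by ELISA 24 h after dosing; bidirectional fit against DMSO baseline. Cytotoxicity tracked by SRB total-protein staining in parallel cultures at biomarker time.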

The nature of assay [16]: BSK_4H_Eotaxin3: BioMAP Diversity Plus: 4H Assay for Eotaxin 3 Biomarker Activity (AID 2283000). The following applies: primary human endothelial cells (HUVEC); actives raise or lower the signal. The method, boiled down:
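HUVEC, 24 h post-dose, ELISA for Eotaxin-3/CCL26. Gain or loss of signal fitted bidirectionally vs DMSO baseline.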

Read-out in assay [17]: Intercellular Adhesion Molecule 1 (ICAM1), ICAM1 (gene 3383)
The experiment in a line: BSK_3C_ICAM1: BioMAP Diversity Plus: 3C Assay for Intercellular Adhesion Molecule 1 (ICAM1) Biomarker Activity (AID 2283003). The conditions noted are these: primary human endothelial cells (HUVEC); actives raise or lower the signal. An outline of the steps: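 HUVEC primary cells stimulated under 3C conditions; ICAM1 measured by ELISA 24 h after compound dosing. Curves fitted bidirectionally against the DMSO baseline. Overt cytotoxicity checked by SRB staining of parallel cultures.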

The nature of assay [18]: BSK_3C_Proliferation: Cell Proliferation Assessment in the BioMAP Diversity Plus: 3C Assay (AID 2283006).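 Further: potency may reflect either rise or fall in cell number versus DMSO.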 The following applies: primary human endothelial cells (HUVEC). The method, boiled down:
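Subconfluent HUVEC (3C system) cultured with chemical; relative cell number read at 48 h by sulforhodamine B total-protein staining (0.1% SRB after 10% TCA fixation, 560 nm). Bidirectional fit relative to DMSO.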

Records with an inconclusive call do not appear. Calls of active or inactive are those of the source. How the source made its calls, unless noted: active means hit-call score of the fitted dose curve at least 0.9, where 1 is the maximum; inactive means score below 0.9.

Cellular tumor antigen p53 (Homo sapiens), sequence (P04637 whole entry, looked up): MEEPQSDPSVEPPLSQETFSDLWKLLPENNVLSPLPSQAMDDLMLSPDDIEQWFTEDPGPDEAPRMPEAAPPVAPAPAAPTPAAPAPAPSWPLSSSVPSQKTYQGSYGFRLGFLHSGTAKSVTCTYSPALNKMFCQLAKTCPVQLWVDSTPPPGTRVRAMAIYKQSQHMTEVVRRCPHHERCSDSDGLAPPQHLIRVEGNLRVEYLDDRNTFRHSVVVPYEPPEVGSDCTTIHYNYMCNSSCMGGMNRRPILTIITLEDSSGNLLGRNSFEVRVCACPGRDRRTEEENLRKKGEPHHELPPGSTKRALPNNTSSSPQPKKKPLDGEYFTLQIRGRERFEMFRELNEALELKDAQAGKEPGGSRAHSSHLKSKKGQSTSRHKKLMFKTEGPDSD
human Peroxisome Proliferator-activated Receptor alpha (PPARa), PPARA (gene 5465), sequence (Q07869 whole entry, looked up, the tested form may be a part): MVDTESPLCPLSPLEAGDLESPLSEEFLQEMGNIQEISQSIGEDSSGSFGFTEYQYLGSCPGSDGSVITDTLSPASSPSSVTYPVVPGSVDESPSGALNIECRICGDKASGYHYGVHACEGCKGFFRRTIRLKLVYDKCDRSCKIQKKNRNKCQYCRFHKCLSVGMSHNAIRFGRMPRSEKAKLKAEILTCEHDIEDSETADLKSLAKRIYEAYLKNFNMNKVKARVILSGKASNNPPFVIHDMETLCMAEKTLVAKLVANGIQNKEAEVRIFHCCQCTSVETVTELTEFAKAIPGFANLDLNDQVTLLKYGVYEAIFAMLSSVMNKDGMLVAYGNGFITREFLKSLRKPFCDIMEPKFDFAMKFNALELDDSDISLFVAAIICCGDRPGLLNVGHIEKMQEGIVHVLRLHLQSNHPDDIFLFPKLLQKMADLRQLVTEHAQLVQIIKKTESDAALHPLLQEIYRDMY
Myc proto-oncogene protein (Homo sapiens), sequence (P01106 whole entry, looked up, the tested form may be a part): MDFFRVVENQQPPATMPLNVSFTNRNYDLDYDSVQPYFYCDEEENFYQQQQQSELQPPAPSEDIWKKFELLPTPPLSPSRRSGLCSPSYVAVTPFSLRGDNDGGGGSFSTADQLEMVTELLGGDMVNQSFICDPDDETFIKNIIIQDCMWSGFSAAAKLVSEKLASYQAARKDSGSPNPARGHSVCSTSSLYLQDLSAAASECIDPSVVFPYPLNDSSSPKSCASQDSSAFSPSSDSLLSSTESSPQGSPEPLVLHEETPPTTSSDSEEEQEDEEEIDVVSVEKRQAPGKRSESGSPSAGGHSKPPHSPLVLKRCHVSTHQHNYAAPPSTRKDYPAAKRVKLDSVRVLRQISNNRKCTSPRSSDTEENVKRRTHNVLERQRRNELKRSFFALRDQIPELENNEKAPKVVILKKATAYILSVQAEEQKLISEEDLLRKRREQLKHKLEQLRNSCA
Peroxisome proliferator-activated receptor gamma (Homo sapiens), sequence (P37231 whole entry, looked up, the tested form may be a part): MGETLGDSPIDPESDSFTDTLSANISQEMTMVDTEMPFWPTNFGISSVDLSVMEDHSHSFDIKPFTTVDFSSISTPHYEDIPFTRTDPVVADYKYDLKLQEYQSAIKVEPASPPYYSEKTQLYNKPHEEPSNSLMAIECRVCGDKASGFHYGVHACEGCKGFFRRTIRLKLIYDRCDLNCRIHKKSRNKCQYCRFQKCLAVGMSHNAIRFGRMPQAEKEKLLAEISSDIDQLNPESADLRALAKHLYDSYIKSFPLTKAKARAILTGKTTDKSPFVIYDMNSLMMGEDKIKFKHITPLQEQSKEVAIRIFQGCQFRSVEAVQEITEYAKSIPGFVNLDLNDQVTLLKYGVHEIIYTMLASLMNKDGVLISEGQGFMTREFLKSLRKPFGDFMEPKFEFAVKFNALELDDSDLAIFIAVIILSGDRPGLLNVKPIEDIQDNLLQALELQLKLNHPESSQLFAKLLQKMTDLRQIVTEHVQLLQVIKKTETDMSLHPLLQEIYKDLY
human Peroxisome Proliferator-activated Receptor delta (PPARd), PPARD (gene 5467), sequence (Q03181 whole entry, looked up, the tested form may be a part): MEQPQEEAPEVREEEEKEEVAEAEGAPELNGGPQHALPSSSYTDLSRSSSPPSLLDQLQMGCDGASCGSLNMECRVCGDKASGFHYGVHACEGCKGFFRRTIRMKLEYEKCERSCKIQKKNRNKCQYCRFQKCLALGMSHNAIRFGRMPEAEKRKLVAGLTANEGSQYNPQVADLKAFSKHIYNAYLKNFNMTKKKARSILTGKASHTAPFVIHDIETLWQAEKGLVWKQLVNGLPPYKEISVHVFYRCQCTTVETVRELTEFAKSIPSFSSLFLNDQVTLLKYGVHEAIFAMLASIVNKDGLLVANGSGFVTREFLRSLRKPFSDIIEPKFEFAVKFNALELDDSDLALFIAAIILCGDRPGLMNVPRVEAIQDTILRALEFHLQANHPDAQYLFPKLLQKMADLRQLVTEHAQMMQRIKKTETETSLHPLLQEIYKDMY
Nuclear receptor subfamily 1 group I member 2 (Homo sapiens), sequence (O75469 whole entry, looked up, the tested form may be a part): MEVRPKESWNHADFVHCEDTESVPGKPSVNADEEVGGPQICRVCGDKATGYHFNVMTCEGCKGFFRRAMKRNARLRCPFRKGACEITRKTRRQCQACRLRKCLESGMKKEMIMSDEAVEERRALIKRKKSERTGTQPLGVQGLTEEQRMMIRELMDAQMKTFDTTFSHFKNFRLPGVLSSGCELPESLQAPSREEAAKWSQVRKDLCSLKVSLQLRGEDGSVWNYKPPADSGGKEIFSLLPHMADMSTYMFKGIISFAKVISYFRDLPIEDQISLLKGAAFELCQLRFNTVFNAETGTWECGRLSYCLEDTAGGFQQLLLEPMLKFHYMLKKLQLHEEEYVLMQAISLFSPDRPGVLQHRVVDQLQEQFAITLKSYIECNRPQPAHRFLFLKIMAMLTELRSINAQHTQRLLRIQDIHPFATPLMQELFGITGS
human Retinoic Acid Receptor gamma (RARg), RARG (gene 5916), sequence (P13631 whole entry, looked up, the tested form may be a part): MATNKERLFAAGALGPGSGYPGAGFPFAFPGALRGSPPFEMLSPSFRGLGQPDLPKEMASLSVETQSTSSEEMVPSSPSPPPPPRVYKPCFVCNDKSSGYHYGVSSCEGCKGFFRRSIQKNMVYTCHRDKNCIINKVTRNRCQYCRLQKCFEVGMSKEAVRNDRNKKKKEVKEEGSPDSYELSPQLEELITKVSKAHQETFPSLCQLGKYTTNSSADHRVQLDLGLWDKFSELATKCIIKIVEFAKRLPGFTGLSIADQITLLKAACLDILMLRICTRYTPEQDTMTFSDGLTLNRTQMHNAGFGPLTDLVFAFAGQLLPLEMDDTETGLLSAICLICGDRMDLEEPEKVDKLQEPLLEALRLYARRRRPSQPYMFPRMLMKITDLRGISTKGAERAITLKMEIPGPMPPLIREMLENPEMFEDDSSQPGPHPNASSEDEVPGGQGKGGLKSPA
human RAR-related Orphan Receptor beta (RORb), RORB (gene 6096), sequence (Q92753 whole entry, looked up, the tested form may be a part): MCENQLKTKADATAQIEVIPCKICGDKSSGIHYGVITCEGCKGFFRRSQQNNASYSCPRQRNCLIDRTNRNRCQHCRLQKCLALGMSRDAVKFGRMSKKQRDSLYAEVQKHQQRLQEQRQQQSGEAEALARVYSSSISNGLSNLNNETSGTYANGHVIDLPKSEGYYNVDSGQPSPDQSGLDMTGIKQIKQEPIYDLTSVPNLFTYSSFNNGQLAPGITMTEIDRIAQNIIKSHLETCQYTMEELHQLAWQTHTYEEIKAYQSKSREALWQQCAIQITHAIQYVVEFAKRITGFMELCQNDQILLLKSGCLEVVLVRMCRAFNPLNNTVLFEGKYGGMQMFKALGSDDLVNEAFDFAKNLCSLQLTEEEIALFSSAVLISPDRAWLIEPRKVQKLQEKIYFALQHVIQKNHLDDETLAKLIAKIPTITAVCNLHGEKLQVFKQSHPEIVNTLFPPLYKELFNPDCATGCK
human RAR-related Orphan Receptor gamma (RORg), RORC (gene 6097), sequence (P51449 whole entry, looked up, the tested form may be a part): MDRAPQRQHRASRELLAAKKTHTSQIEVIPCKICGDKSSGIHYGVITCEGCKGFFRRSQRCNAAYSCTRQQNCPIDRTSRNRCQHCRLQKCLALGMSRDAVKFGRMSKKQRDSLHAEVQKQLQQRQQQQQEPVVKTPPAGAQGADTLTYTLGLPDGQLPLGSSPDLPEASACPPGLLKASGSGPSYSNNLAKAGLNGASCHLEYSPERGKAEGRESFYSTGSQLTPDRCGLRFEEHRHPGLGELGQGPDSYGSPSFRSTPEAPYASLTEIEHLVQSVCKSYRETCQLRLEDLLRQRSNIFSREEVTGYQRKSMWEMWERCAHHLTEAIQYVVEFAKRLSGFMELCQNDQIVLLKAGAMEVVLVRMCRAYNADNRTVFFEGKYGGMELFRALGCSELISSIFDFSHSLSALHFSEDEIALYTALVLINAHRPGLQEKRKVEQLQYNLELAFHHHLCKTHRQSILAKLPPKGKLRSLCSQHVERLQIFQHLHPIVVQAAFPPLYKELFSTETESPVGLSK
human Retinoic Acid Receptor beta (RARb), RARB (gene 5915), sequence (P10826 whole entry, looked up, the tested form may be a part): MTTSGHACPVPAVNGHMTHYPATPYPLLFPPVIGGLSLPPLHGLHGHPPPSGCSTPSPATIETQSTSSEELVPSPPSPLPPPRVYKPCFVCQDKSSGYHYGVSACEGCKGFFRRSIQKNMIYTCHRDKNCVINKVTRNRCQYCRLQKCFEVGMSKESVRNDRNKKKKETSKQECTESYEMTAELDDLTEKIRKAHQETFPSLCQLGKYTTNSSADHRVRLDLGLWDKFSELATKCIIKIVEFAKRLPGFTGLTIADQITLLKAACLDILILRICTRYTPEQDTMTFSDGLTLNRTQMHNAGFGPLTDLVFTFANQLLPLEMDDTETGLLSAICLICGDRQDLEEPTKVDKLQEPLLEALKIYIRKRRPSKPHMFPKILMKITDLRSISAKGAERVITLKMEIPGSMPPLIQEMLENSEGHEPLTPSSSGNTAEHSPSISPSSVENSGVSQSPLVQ

Consider `Cc1cccc(N)n1`, for which the compound was called inactive in [1], in assay [2], in [3], in assay [4], in assay [5] and in assay [6]. In addition, the result in assay [7] and in [8] was inactive.

Turning to `C=C(C)c1cccc(C(C)(C)N=C=O)c1`, the outcome in assay [1], in assay [9], in assay [2], in assay [10], in [3] and in [5] was inactive. Further, the result in [12] and in [8] was inactive. For the same compound, the AC50 (as a rule, the concentration at which the activity in the assay is half-maximal) is 5.62 µM (active) in [11] and 0.0915 µM (active) in assay [6].

For `CCCCCCCCO[C@@H]1O[C@H](CO)[C@@H](O)[C@H](O)[C@H]1O`, the call in assay [1], in assay [2], in assay [10], in [3], in assay [13] and in assay [4] was inactive. Further, the compound was called inactive in assay [6] and in assay [8].

For `C[C@]12CCC(=O)C=C1CC[C@@H]1[C@@H]2C(=O)C[C@@]2(C)[C@H]1CC[C@]2(O)C(=O)CO`, the call in [1], in assay [9], in assay [10], in assay [3], in assay [4] and in assay [11] was inactive. Moreover, in [8], the outcome was inactive. Besides, in assay [6], the concentration at half-maximal activity (AC50) was 26.9 µM (active).

As for `O=C(Nc1ccccc1SSc1ccccc1NC(=O)c1ccccc1)c1ccccc1`, the compound was called inactive in assay [1], in assay [9], in assay [10], in assay [3] and in assay [17]. Also, the half-maximal activity concentration (AC50) in assay [2] was 29.2 µM (active); in assay [14] it was 9.54 µM (active); in assay [15], 11.5 µM (active); in assay [16], 20 µM (active); in assay [13], 23.4 µM (active); in [18] it was 5.29 µM (active). Besides, the half-maximal activity concentration (AC50) in [11] is 17.7 µM (active); in assay [6], 8.27 µM (active).

As for `CC1=NN(c2cc(S(=O)(=O)O)ccc2Cl)C(=O)C1N=Nc1ccccc1` (centres undefined), the call in assay [1], in assay [2], in assay [10], in [3], in assay [13] and in assay [11] was inactive. For the same compound, the call in assay [6], in assay [12], in assay [7] and in assay [8] was inactive.

As to `CCCCCCCCCCOS(=O)(=O)O`, the call in assay [1], in assay [9], in assay [10], in [3] and in [6] was inactive. The AC50 is 27.6 µM (active) in assay [13] and 22.6 µM (active) in assay [11].

On to `O=C1CC2CC1C1CCCC21` (centres undefined), for which the outcome in assay [1], in assay [9], in assay [10], in [3], in assay [4] and in [11] was inactive. Moreover, the call in [6], in assay [12] and in assay [7] was inactive. For the same compound, the concentration at half-maximal activity (AC50) in assay [2] was 72.4 µM (active).

For `O=C(O)C(c1ccc(Cl)cc1)c1ccc(Cl)cc1`, the compound was classed as inactive in assay [1], in assay [9], in assay [2], in assay [10] and in assay [6].

The record behind these values is PubChem BioAssay (EPA / NIEHS).
